The results in this text go back to PubChem BioAssay AID1069 (NMMLSC, 2008).

The assay in a line: activators of LNCaP cell differentiation, retest, confirmation, side scatter shift, flow cytometry (AID 1069).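 Also: LNCaP human prostate cancer cells in low-serum medium with charcoal-stripped FBS; percent of cells with raised granularity gated so DMSO controls show 10%.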 The following applies: 4 d, stronger effect = higher value.

SMILES strings stand for the structures. Calls of active or inactive are those of the source.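 The calls were made as follows: active = high combined rank on largest and smallest cell-count-weighted shift across three tests, rank score above 45, floors 50 and 25 (some results past the limit were not filed as active); inactive = the rest.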

As for `CCOc1ccccc1NC(=O)c1nc[nH]c1C(=O)Nc1ccccc1OCC`, the side scatter shift (at 100 µM) was 40% (inactive) and the side scatter shift (side scatter shift, at 10 µM) worked out at 6.05%.
For `N=c1c(C(=O)NC2CCCC2)cc2c(=O)n3ccccc3nc2n1C1CCCC1`, in that order: 16.7% (inactive) and 7.85%.
For `CCOC(=O)N1CCC(NC(=O)c2cc3c(-c4cccc(OC)c4)nn(C)c3s2)CC1`, in that order: 7.7% (inactive) and 2.35%.
The matching figures for `COC(=O)c1ccccc1NC(=O)CN1CCC(n2nnc3cc(F)ccc32)CC1`: 25.9% (inactive) and 6.9%.
On to `Cc1cc(N2CCN(C)CC2)nc2ccc(NC(=O)c3ccc4c(c3)OCO4)cc12`, for which the side scatter shift is, setting by setting: (at 100 µM) 71.9% (active); (side scatter shift, at 10 µM) 24.6%.
The matching figures for `CS(=O)(=O)c1nc(-c2cccs2)cc(C(F)(F)F)n1`: 52.8% (inactive) and 15.6%.
The matching figures for `CCn1c(=O)cc(SCC(=O)NCCCN2CCN(c3ccccc3F)CC2)c2ccccc21`: 0% (active) and 33.5%.
For `Cc1cc(C)n2nnnc2c1C#N`, in that order: 3.9% (inactive) and 6.4%.
On to `Cc1ccc(C(=O)/C=C/Nc2cccc(O)c2)cc1`, for which the side scatter shift runs as follows: (at 100 µM) 35.3% (inactive); (side scatter shift, at 10 µM) 4.85%.
For `COc1ccc(CCNC(=O)C2CCCN(Cc3nc(-c4cccc(Cl)c4)oc3C)C2)cc1OC` (stereo not drawn), in that order: 28.6% (inactive) and 3.85%.
The matching figures for `Oc1ccccc1CNc1nc2ccccc2n1CCN1CCCCC1`: 22.7% (inactive) and 12.2%.
The matching figures for `Cc1oc(-c2ccc(Cl)cc2)nc1CN1CCCC(C(=O)NCc2cccnc2)C1` (stereo not drawn): 25% (inactive) and 7.2%.
As for `COc1ccc(CCNC(=O)C2CCN(Cc3nc(-c4ccccc4C)oc3C)CC2)cc1OC`, the side scatter shift runs as follows: (at 100 µM) 0% (inactive); (side scatter shift, at 10 µM) 20%.
For the molecule `CCc1ncc(C(O)c2cccc(OC)c2OC)n1C` (stereo not drawn), the side scatter shift is 1.4% (inactive) (at 100 µM) and 5.25% (side scatter shift, at 10 µM).
